# Data reported in PubChem BioAssay (Tox21).
# Several values for one entry are separate records, joined by “and”; a condition that tells them apart may be missing. Equal entries are not always repeated. Inconclusive results are not listed. A call without a number means that no potency is given here. Where a structure was tested more than once in an assay, its records may differ in their call. Activity calls are given as the source filed them. Unless noted, calls come from the whole dose curve; as a rule, active = well fitted curve in the direction sought with a large enough effect in the repeat runs; inconclusive = weak or mixed curves; inactive = no such curve, though single readings can be large; an effect the other way counts as inactive or inconclusive.
# Experiments:
# [1] = qHTS assay to identify small molecule antagonists of the estrogen receptor alpha (ER-alpha) signaling pathway using the BG1 cell line in the presence of 0.1 nM 17-beta-estradiol - cell viability counter screen (AID 1259241); note: nearly all actives have a fitted effect of over 40% in size
# Outline: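 Cytotoxicity counter-screen: live-cell protease activity measured by fluorescence (30 min reagent step) in the same wells. Cells were VM7Luc4E2 with endogenous ER-alpha and ERE-driven luciferase, treated 22 hr at 37C alongside 0.1 nM 17beta-estradiol final.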
# [2] = qHTS assay to identify small molecule antagonists of the androgen receptor (AR) signaling pathway using the MDA cell line in the presence of 0.5 nM R1881 - cell viability counter screen (AID 1259242); note: nearly all actives have a fitted effect of over 45% in size
# Outline: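 Live-cell protease fluorescence, CellTiter-Fluor, 30 min at 37C. Cells: MDA-kb2, 3,000/well, preincubated 5 hr. Compounds plus 0.5 nM R1881 final, 16 hr, 37C, 0% CO2.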
# [3] = qHTS assay to identify small molecule HDAC inhibitors (AID 1259364);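 note: wild-type HCT-116 cells with endogenous class I/II HDAC activity; top concentration of the series differs between compounds; nearly all actives have a fitted effect of over 45% in size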
# Outline: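 HCT-116 (wild type), 1,500 cells/well, overnight; compound 2 hr 37C 5% CO2; HDAC-Glo I/II reagent 30 min RT; luminescence readout.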
# [4] = qHTS assay to identify small molecule HDAC inhibitors - cell viability counter screen (AID 1259365); note: series mostly up to about 92 µM; nearly all actives have a fitted effect of over 50% in size
# Outline: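 CellTiter-Glo luminescence (30 min, room temperature) reported viability after a 2 h compound exposure at 37 C. Cells: wild-type HCT-116, 1,500 per well, seeded the night before.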
# [5] = qHTS assay to identify small molecule agonists of the sonic hedgehog signaling (Shh) pathway - cell viability counter screen (AID 1259366); note: nearly all actives have a fitted effect of over 50% in size; note: potency is the fitted concentration of half-maximal effect
# Outline: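 Cytotoxicity counter screen: CellTiter-Fluor reagent added after 23 h compound exposure, then 1 h at 37C and fluorescence read. Cells were 3T3 Gli1-Luc, seeded 2,000 per well and dosed 4 h post-plating.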
# [6] = qHTS assay to identify small molecule antagonists of the sonic hedgehog signaling (Shh) pathway - cell viability counter screen (AID 1259367); note: nearly all actives have a fitted effect of over 55% in size; note: potency is the fitted concentration of half-maximal effect
# Outline: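 Fluorescence read-out (CellTiter-Fluor, 1 hr at 37C) taken after 23 hr compound treatment of 3T3 Gli1-Luc cells stimulated with conditioned medium. Cells were seeded at 2,000 per well and pre-incubated 4 hr.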
# [7] = qHTS assay to identify small molecule agonists of the sonic hedgehog signaling (Shh) pathway (AID 1259368; calls by dose curve;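 note: NIH/3T3-derived 3T3Gli1-Luc cells carrying a stable Gli1-driven firefly luciferase reporter; series mostly up to about 92 µM; nearly all actives have a fitted effect of over 15% in size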)
# Outline: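 Read-out: firefly luciferase luminescence from a Gli1 response element reporter stably integrated in NIH/3T3-derived 3T3Gli1-Luc cells, measured 30 min at room temperature after reagent addition. Compound exposure lasted 24 hr at 37 C, 5% CO2.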
# [8] = qHTS assay to identify small molecule agonists of the androgen receptor (AR) signaling pathway in the presence of an antagonist - cell viability counter screen (AID 1259379);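 note: MDA-kb2 human breast cancer cells carrying an MMTV luciferase reporter; series mostly up to about 92 µM; nearly all actives have a fitted effect of over 25% in size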
# Outline: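 Viability counter screen: CellTiter-Fluor fluorescence, measured in the same wells as the luciferase read-out. MDA-kb2 cells, 3,000/well, with nilutamide at 3.0uM final and compounds at 15 concentrations, 16 hr at 37C, 0% CO2.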
# [9] = qHTS assay to identify small molecule antagonists of the estrogen receptor beta (ER-beta) signaling pathway - cell viability counter screen (AID 1259382); note: series mostly up to about 92 µM; nearly all actives have a fitted effect of over 55% in size
# Outline: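 Luminescent ATP read-out (CellTiter-Glo, 30 min, RT) taken in the same wells as the bla reporter assay. HEK293T ER-beta-UAS-bla cells in 2% charcoal-stripped FBS were exposed to compounds with 1nM E2 for 16 hr at 37C.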
# [10] = qHTS assay to identify small molecule agonists or antagonists of the thyroid stimulating hormone receptor (TSHR) signaling pathway - wild type cell line counter screen (AID 1259384; calls by dose curve)
# Outline: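 Wild-type Hek293 cells, 800/well, 18 h at 37C, then compound with Ro20-1724 for 30 min RT. cAMP by HTRF (cAMP-d2/anti-cAMP cryptate), 1 h RT, fluorescence read. 15 concentrations, triplicates.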
# [11] = molecular target: Androgen receptor (Homo sapiens) (UniProt P10275); assay: qHTS assay to identify small molecule antagonists of the androgen receptor (AR) signaling pathway using the MDA cell line in the presence of 0.5 nM R1881 (AID 1259243); note: nearly all actives have a fitted effect of over 50% in size
# Outline: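 MDA-kb2, MMTV-luc (AR/GR elements); 3,000 cells/well; cpd + 0.5 nM R1881 final; 16 hr 37C, 0% CO2; ONE-Glo 30 min RT; luminescence.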
# [12] = qHTS assay to identify small molecule antagonists of the sonic hedgehog signaling (Shh) pathway (AID 1259369; calls by dose curve; note: nearly all actives have a fitted effect of over 45% in size; note: potency is the fitted concentration of half-maximal effect)
# Outline: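 Luminescence readout: firefly Luc under Gli1 response element in 3T3Gli1-Luc cells (NIH/3T3 clone). Antagonist mode, stimulation by conditioned medium; compound exposure 24hr at 37 C, 5% CO2.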
# [13] = molecular target: Estrogen receptor beta (Homo sapiens) (UniProt Q92731); assay: qHTS assay to identify small molecule agonists of the estrogen receptor beta (ER-beta) signaling pathway (AID 1259377; active = well fitted activation curve with a large enough effect in the signal ratio in the repeat runs, not every such curve was filed as active; the % refers to the signal ratio)
# Outline: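 Ratiometric beta-lactamase FRET read-out came after 2 h substrate loading at room temperature. It followed 16 h compound treatment at 37C of GripTite HEK293T cells carrying a UAS-bla reporter, plated in 2% charcoal-stripped FBS medium.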
# [14] = molecular target: Estrogen receptor beta (Homo sapiens) (UniProt Q92731); assay: qHTS assay to identify small molecule antagonists of the estrogen receptor beta (ER-beta) signaling pathway (AID 1259378; active = well fitted inhibition curve with a large enough effect in the signal ratio in the repeat runs, not every such curve was filed as active; the % refers to the signal ratio)
# Outline: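 ER-beta-UAS-bla HEK293T cells in 2% charcoal-stripped FBS medium treated with compound plus 1nM final 17-beta-estradiol for 16 hr at 37C. Beta-lactamase reporter read by FRET substrate fluorescence after 2 hours at room temperature.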
# [15] = molecular target: Androgen receptor (Homo sapiens) (UniProt P10275); assay: qHTS assay to identify small molecule agonists of the androgen receptor (AR) signaling pathway in the presence of an antagonist (AID 1259381; calls by dose curve; note: nearly all actives have a fitted effect of over 15% in size)
# Outline: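 Luciferase read-out (ONE-Glo, 30min room temperature) in MDA-kb2 MMTV-reporter cells; agonist mode run in presence of AR antagonist nilutamide, 3.0uM final. Compounds tested as 15-point series, 16hr exposure at 37C, 0% CO2.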
# [16] = molecular target: Thyrotropin receptor (Homo sapiens) (UniProt P16473); assay: qHTS assay to identify small molecule antagonists of the thyroid stimulating hormone receptor (TSHR) signaling pathway (AID 1259385; calls by dose curve; note: nearly all actives have a fitted effect of over 20% in size)
# Outline: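 TSHR-HEK293 cells (800/well) plated 18 h, then compounds with Ro20-1724 and TSH at 1.5 ng/mL final, 30 min at room temperature. cAMP quantified by HTRF (cAMP-d2/anti-cAMP-cryptate, 1 h); 15 concentrations in triplicate.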
# [17] = molecular target: Estrogen receptor (Homo sapiens) (UniProt P03372); assay: qHTS assay to identify small molecule agonists of the estrogen receptor alpha (ER-alpha) signaling pathway in the presence of an antagonist (AID 1259383; calls by dose curve; note: nearly all actives have a fitted effect of over 15% in size; note: potency is the fitted concentration of half-maximal effect; for activation: top concentration of the series differs between compounds)
# Outline: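 Luciferase luminescence (ONE-Glo, 30min at room temperature) measured in VM7Luc4E2 cells after 22hr compound exposure at 15 concentrations, with 10.0nM ICI-182,780 final present; cells express endogenous ER-alpha and carry four EREs upstream of luciferase.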
# [18] = qHTS assay to identify small molecule phospholipidosis (PLD) inducers (AID 1259344; active = well fitted curve in the direction sought with a large enough effect; an effect the other way counts as inactive or inconclusive)
# Outline: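 Read-out is LipidTOX Red fluorescence (ex 595/em 615) imaged in HepG2 cells after 24 h compound exposure at 37 C, with Hoechst nuclear counterstain (ex 352/em 461) allowing per-cell normalisation.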
# [19] = qHTS assay to identify small molecule agonists of the estrogen receptor beta (ER-beta) signaling pathway - cell viability counter screen (AID 1259380); note: nearly all actives have a fitted effect of over 30% in size; note: potency is the fitted concentration of half-maximal effect
# Outline: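 Luminescence read-out (CellTiter-Glo, 30 min, room temp) taken in the same wells as the beta-lactamase reporter assay; ER-beta-UAS-bla HEK293T cells exposed to DMSO-dissolved compounds for 16 hr at 37C in 2% charcoal-stripped FBS medium.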
# [20] = molecular target: Estrogen receptor (Homo sapiens) (UniProt P03372); assay: qHTS assay to identify small molecule antagonists of the estrogen receptor alpha (ER-alpha) signaling pathway using the BG1 cell line in the presence of 0.1 nM 17-beta-estradiol (AID 1259244); note: nearly all actives have a fitted effect of over 50% in size
# Outline: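 Luminescence after ONE-Glo (30 min, room temperature) measured ERE-luciferase activity in VM7Luc4E2 cells treated 22 h with compound and 0.1 nM final 17beta-estradiol as stimulator.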
# Sequence of Thyrotropin receptor (Homo sapiens) (P16473 whole entry, looked up): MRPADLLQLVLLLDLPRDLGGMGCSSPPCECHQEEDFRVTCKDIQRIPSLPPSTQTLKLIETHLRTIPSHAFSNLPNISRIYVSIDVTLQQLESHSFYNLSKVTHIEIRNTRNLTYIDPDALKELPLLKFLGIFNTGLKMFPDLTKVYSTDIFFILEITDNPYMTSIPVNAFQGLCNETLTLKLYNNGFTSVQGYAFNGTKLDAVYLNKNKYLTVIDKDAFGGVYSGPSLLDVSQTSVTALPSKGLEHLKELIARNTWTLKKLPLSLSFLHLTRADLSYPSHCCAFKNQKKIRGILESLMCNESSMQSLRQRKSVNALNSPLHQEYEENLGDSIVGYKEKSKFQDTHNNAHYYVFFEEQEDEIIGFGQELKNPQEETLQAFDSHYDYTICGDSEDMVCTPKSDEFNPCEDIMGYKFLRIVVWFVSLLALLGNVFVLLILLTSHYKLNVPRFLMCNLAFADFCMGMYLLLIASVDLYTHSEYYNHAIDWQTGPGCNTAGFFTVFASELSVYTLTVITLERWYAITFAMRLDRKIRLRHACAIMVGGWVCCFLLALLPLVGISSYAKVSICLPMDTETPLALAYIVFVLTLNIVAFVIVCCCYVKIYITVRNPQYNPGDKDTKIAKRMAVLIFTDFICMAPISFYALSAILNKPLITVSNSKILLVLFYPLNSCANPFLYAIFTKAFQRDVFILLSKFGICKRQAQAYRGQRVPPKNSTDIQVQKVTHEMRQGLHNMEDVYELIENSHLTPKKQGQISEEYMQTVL
# Sequence of Estrogen receptor beta (Homo sapiens) (Q92731 whole entry, looked up): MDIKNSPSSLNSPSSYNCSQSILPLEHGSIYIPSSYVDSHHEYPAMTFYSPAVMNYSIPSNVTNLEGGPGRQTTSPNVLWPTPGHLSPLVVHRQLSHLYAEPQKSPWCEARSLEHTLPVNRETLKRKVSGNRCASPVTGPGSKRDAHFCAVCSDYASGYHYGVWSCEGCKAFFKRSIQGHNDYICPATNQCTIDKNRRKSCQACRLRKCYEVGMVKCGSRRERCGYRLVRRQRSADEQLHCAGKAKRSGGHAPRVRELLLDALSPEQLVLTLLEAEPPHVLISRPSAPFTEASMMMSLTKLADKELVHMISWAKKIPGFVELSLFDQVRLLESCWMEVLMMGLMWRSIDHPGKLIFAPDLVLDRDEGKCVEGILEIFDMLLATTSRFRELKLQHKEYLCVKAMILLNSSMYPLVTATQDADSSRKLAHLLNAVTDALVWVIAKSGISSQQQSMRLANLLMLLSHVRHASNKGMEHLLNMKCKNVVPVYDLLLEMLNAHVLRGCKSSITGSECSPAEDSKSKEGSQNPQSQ
# Sequence of Estrogen receptor (Homo sapiens) (P03372 whole entry, looked up): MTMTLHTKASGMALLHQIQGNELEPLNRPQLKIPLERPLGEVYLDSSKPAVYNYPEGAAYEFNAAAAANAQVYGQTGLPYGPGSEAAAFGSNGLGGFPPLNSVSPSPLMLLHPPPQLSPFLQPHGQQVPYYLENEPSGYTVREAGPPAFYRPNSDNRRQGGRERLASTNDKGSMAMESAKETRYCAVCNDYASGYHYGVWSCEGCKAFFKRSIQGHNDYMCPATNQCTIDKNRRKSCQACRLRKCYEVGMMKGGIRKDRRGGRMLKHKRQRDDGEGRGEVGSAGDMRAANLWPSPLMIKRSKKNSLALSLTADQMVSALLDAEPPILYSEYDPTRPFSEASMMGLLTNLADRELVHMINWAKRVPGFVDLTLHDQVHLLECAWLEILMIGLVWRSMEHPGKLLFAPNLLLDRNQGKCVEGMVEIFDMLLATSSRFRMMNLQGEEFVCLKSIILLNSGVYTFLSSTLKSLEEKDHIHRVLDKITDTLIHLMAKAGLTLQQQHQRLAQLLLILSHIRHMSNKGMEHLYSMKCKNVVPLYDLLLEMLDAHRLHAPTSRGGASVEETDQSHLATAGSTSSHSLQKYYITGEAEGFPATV
# Sequence of Androgen receptor (Homo sapiens) (P10275 whole entry, looked up): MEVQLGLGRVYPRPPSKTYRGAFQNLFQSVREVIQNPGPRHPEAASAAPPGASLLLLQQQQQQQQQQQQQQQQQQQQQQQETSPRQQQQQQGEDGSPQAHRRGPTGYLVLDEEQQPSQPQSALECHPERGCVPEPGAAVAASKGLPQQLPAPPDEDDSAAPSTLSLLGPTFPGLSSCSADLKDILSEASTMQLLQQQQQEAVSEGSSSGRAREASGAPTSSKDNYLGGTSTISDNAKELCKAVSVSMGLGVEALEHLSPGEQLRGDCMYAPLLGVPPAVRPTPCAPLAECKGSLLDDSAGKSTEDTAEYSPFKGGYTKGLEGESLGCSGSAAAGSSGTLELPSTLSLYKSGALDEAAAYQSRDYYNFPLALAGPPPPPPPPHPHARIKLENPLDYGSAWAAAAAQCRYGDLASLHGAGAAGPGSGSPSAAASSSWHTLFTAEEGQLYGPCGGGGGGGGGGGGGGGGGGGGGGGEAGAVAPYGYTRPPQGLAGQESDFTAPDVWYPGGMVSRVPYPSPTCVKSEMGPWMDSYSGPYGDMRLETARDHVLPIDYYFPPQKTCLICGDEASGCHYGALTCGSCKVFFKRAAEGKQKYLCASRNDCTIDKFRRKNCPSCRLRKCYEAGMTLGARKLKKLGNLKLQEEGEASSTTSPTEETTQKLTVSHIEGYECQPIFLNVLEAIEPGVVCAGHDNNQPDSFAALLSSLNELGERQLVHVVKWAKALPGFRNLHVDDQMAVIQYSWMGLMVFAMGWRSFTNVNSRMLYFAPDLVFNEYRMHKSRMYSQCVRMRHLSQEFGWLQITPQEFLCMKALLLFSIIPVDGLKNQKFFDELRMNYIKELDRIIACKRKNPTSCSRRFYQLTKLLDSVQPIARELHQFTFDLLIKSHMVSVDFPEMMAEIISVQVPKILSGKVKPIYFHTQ
Structure (SMILES),Potency [1],Potency [2],Potency [3],Potency [4],Potency [5],Potency [6],Potency [7],Potency [8],Potency [9],Potency [10],Potency [11],Potency [12],Potency [13],Potency [14],outcome [15],Potency [16],Potency [17],outcome [18],Potency [19],Potency [20]
CCOC(=O)CC(=O)OCC,inactive,inactive,inactive,inactive,inactive,inactive,inactive,inactive,inactive,inactive,–,–,–,–,–,–,–,–,–,–
CC(C=O)Cc1ccc(C(C)(C)C)cc1 (centres undefined),inactive,–,inactive,inactive,inactive,inactive,inactive,inactive,inactive,inactive,inactive,inactive,inactive,inactive,inactive,inactive,–,–,–,–
COCN(COC)c1nc(N(COC)COC)nc(N(COC)COC)n1,inactive,inactive,inactive,inactive,inactive,inactive,inactive,inactive,inactive,inactive,–,inactive,inactive,inactive,–,–,inactive,–,–,–
CCCCCC(C)=O,inactive,inactive,inactive,–,inactive,inactive and 54.5 µM (active),inactive,inactive,inactive,–,–,inactive and 27.3 µM (active),inactive,–,–,–,–,–,–,–
Cc1ncc(CO)c(CO)c1O,inactive,inactive,inactive,–,inactive,inactive,inactive,inactive,inactive,inactive,–,–,–,–,–,–,–,inactive,–,–
COC(=O)OC,inactive,inactive,inactive,inactive,inactive,inactive,inactive,inactive,inactive,inactive,–,inactive,inactive,–,–,inactive,–,–,inactive,–
O=C(Cl)c1ccc(C(=O)Cl)cc1,inactive,inactive,inactive,inactive,inactive,inactive,inactive,inactive,inactive,inactive,–,inactive,inactive,–,–,inactive,inactive,–,inactive,–
NC(=O)NC(N)=O,inactive,inactive,inactive,–,inactive,inactive,inactive,inactive,inactive,inactive,–,inactive,inactive,–,–,inactive,inactive,–,inactive,–
Nc1cccc(N)n1,inactive,inactive,inactive,inactive,inactive,inactive,inactive,inactive,inactive,inactive,–,inactive,–,–,–,–,inactive,–,inactive,–
OCCOCCOCCOCCOCCO,inactive,inactive,inactive,inactive,inactive,inactive,inactive,inactive,inactive,inactive,–,–,inactive,–,–,–,–,–,–,–
O=C1OC(=O)c2c(Cl)c(Cl)c(Cl)c(Cl)c21,inactive,inactive,inactive,inactive,inactive,inactive,inactive,inactive,inactive,inactive,–,–,–,–,–,inactive,–,–,inactive,–
Cc1cc(C)cc(O)c1,inactive,inactive,inactive,–,8.65 µM (active) and inactive,2.44 µM (active) and inactive,inactive,inactive,inactive,inactive,–,–,inactive,inactive,–,inactive,inactive,–,inactive,–
O=c1n(CCCN2CCN(c3cccc(Cl)c3)CC2)nc2ccccn12,inactive,inactive,inactive,–,inactive,inactive,inactive,inactive,inactive,inactive,–,–,–,–,–,–,–,inactive,24.3 µM (active),–
CCCCCNCCCCC,inactive,inactive,inactive,–,inactive,inactive,inactive,inactive,inactive,inactive,–,–,inactive,–,–,inactive,–,–,–,–
COc1ccccc1[N+](=O)[O-],inactive,inactive,inactive,inactive,inactive,inactive,inactive,inactive,inactive,–,–,inactive,–,–,–,–,–,–,inactive,–
O=[N+]([O-])c1cc(C(F)(F)F)ccc1Cl,inactive,–,inactive,inactive,inactive,inactive,inactive,inactive,inactive,inactive,inactive,–,inactive,inactive,inactive,inactive,–,–,inactive,–
O=C(c1ccccc1)c1ccc(O)c(O)c1O,inactive,inactive,inactive,inactive,–,–,inactive,–,inactive,inactive,–,54.9 µM (active),–,–,–,–,inactive,–,inactive,–
O=[N+]([O-])c1ccccc1C(F)(F)F,inactive,–,inactive,–,inactive,inactive,inactive,inactive,inactive,–,inactive,–,inactive,–,inactive,–,59.8 µM (active) and inactive,–,inactive,inactive
CC(=O)Nc1ccc(CC(=O)O)cc1,inactive,inactive,inactive,–,inactive,inactive,inactive,inactive,inactive,inactive,–,inactive,–,–,–,–,inactive,inactive,inactive,–
OB(O)O,inactive,–,inactive,inactive,inactive,inactive,inactive,inactive,inactive,inactive,–,inactive,–,–,–,inactive,inactive,inactive,–,–
CC(=O)OCCC(C)C,inactive,–,inactive,–,inactive,inactive,inactive,inactive,inactive,–,–,–,inactive,inactive,–,–,–,–,inactive,–
